In all, about 33,000 sequences were measured (“E-score (-0.5 to 0.5)”: median about -0.0014, highest 2% from about 0.25 on). What follows is part of a selection rich in the highest values, with near analogues and random picks from the rest.
molecular target: T1, Cad1 (UniProt P24813); experiment: PBM E-score (8-mer binding enrichment) (E-score (-0.5 to 0.5)); higher = stronger / more preferred TF binding; settings: protein concentration: 100 nM; construct: GST-full length
T1 sequence: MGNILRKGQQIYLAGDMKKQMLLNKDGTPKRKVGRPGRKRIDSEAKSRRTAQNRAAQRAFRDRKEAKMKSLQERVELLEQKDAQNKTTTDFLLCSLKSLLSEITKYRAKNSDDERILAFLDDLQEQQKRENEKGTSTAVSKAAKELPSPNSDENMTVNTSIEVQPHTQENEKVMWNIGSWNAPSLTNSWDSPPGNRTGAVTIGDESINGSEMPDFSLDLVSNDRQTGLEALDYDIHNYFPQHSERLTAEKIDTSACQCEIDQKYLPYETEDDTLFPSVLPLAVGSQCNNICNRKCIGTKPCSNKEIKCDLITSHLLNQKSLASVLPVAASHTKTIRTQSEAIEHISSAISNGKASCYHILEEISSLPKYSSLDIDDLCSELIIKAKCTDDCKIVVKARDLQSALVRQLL
Experimental: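 Universal 'all 10-mer' protein binding microarrays (Agilent AMADID 015681) probed with GST-tagged S. cerevisiae TFs (full-length or DBD) made by in vitro transcription/translation (PURExpress), about 100-200 nM. Bound TF was detected with fluorescent anti-GST. Each ungapped 8-mer (which stands for itself and its reverse complement) is scored by the PBM enrichment score (E-score), a modified Wilcoxon-Mann-Whitney statistic from -0.5 to +0.5, computed with the Universal PBM Analysis Suite. Scale: above 0.35 generally sequence-specific binding.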

Sequence	PBM E-score
ACTTGTGG	-0.0436
GGTGGCAA	-0.0998
ATTCGTAA	0.26
AATATTCG	0.273
AATGCGCC	-0.00918
ATCGCGCC	0.143
ACACGAAG	0.0492
CACCGTGC	0.161
ATATATCA	0.134
AAAGTCGA	-0.0137
TAGCGACA	0.0174
ATTCGCAC	0.00983
CTTATTAC	0.218
AGAGTTGG	-0.0857
CATTTATC	0.15
GATATATA	0.333
GACGAAAC	0.144
ATTGATTC	0.12
GCATATGA	0.118
CATCTCCA	0.09
ATGAATAG	0.0469
GCTGGGCC	-0.297
ACTAATAA	0.226
ATGTAAGG	0.0288
CGTCCGGA	0.099

Sequence	PBM E-score
TCCGCGGA	0.311
CGCATATA	-0.0685
ATATCAGG	0.00611
AATAACGC	-0.0922
GCATAGAA	0.0802
ATCAGCAA	0.122
AACCAATT	0.297
CTATTACA	0.123
ATATTATC	0.096
GTATTAAC	-0.0392
AAAATTTT	0.234
AGGGTTAG	-0.153
GGCACCTA	-0.156
TGCTGACA	0.334
GTTAGTCA	0.266
AGAAATTA	0.296
CTTAATTA	0.152
CTTCCGGA	0.0325
GTCGGTGA	-0.13
CCAATCGC	0.0869
ACACAACT	0.0775
ATACTTAC	0.0308
TTAGATAA	0.105
GATAATGA	0.167
CGTCAGGC	-0.125

Sequence	PBM E-score
GGGCAACA	-0.0207
TGTCGCAA	-0.137
GAATGGTC	-0.0781
AAGAATGC	0.0333
ACTAATCG	0.356
AGTACGAA	0.22
CAAGATTG	-0.0156
ATTTTATG	0.255
GGGTATAC	0.0548
GATTTCGA	-0.0223
GGGCCTTA	-0.0621
CAATTTCA	0.0182
ACTAATAC	0.301
GGCTGATA	-0.0873
AGCTATTA	0.0722
ACGATCGT	-0.0266
CGAACAAA	0.28
AGCTCACT	-0.0157
ACACTTTA	0.0868
AGCGCGCG	0.311
ATTGCTTA	0.176
CTTATCAC	0.0836
AGAGTATC	-0.0123
ATATTAAG	0.115
ACGTCCGA	-0.0154

Sequence	PBM E-score
ATTAATTG	0.313
ACTGACTA	0.116
TAATCCAA	0.255
ACACGCGT	0.258
CCGGTCCG	-0.104
GACTAATC	0.362
ACTAAAAA	0.107
CGGAACAA	0.29
ACTAATGC	0.275
GCTTATTA	0.369
GGCTTTAA	-0.12
AGAACAGC	0.00791
CTAACACC	-0.0338
AACTTGAC	0.0523
CGACTTAA	0.0481
AATCTAGC	0.08
ACTGTCGA	0.0753
AAACGGAC	-0.00593
AATAATAC	0.205
AGTAGATA	0.282
AACCGCTT	0.0439
GACAAGCA	-0.021
AATAATAG	0.077
CAACAAGA	-0.0155
CACTAACC	0.0546

Sequence	PBM E-score
ACGTAATA	0.311
ATCAACCC	0.0896
ACCCGCGT	-0.00317
ATAAACAA	0.261
TCCACGGA	0.282
AGTAATCA	0.297
CGAAAATC	0.259
CAATGATA	0.0335
CAACCGCA	0.066
ACGCTCCA	0.0354
AATCCGGA	0.306
ATGTCACC	0.0545
GTTAACTA	0.274
CAAACTAA	0.258
GGAAGACA	-0.0527
GTCTACGA	-0.0725
GTCTGCTA	0.218
GTCACTTA	0.151
CATCGATG	0.169
ATTAAAAC	0.108
ACTCGTAG	-0.103
CGAATAGC	0.0486
AGTGTGAC	-0.0643
ACTAATGA	0.128
CTTCGCGC	0.263

Sequence	PBM E-score
GAACAACA	-0.043
CCCTAACC	-0.157
AATTACGA	0.148
GCTATTAC	0.098
ATGGCCTG	0.0685
ACGAAATA	0.201
ACCAGAGG	-0.164
AGTAAACA	0.182
CCGTCTAG	-0.128
CAATAATA	0.208
CCAGGGCG	-0.18
GGCGACAC	0.0142
GAGTAATA	0.198
CCACTATC	-0.0188
ATTTAGTA	0.293
AATCCGGG	-0.0636
ATCGCGCG	0.282
ATGTCAGA	-0.0566
TACAAATA	0.185
TCGATCGA	0.27
ACACAGAT	0.0606
ACAAATGT	0.0516
CCTAATAC	0.013
GGCGGTAC	-0.0694
CACTGGCG	-0.0107

Sequence	PBM E-score
AACGTAAC	-0.00693
GATTCCTA	0.0143
ATCATAGA	0.146
GTAAGCTA	0.298
CACCACAC	0.151
AGTATACA	0.207
GCGCGAAA	0.308
AAGCACAC	-0.0239
ACATTGTC	0.292
CCCACGGA	-0.117
GATAGTGA	0.157
GTGCGCGA	-0.0729
ATATTAAT	0.368
AGGGGTCA	-0.304
ACTCGCGA	0.271
ATAATTAG	0.285
ACCTCCGC	-0.116
ATCATTGG	-0.0561
CAAACAAG	0.0295
AATTTCCG	0.24
AATACACC	0.255
AATTAGAG	0.0346
AAATAGTT	0.129
CCCGCCGG	-0.00326
CCTAGGCA	-0.0995

Sequence	PBM E-score
TGACATAA	0.266
AATATTGG	0.0135
AGTAATAC	0.21
ACTATTTG	0.101
CCCGGACA	0.039
ACTCGTAT	0.0214
ATTATAAG	0.186
CGATCCCA	-0.0615
AAGCGCTA	0.107
CCGTAATC	0.143
CACAGTAG	-0.0343
CGGGTTTA	-0.0209
TGCTCCAA	0.0768
ATGAGTAC	0.0206
GGCGCTAC	-0.214
AGAATTAG	0.00824
ATGAACGC	0.252
TACTACTA	0.157
AAATACCC	0.136
AGCCCATA	-0.0468
GTAATTAC	0.33
AACGATAC	0.0534
CTCAGCCC	-0.21
ATCACCAC	0.245
ACGCTGAC	0.3

Sequence	PBM E-score
TTATTCAA	0.252
ACGCATGG	-0.215
CATAGCGC	0.26
AACGTAGA	0.0503
GTACATAA	0.0232
GCTAATTA	0.306
ATGACAAA	0.414
ACTGTAAG	0.167
TGCCGCCA	0.0461
ACTAAGCG	0.3
ATCTTACC	0.0255
ACTGTAGC	-0.136
CTCATGGC	-0.0384
TAGAGGCA	-0.166
CTTAAAGA	-0.0851
ACGTAATC	0.286
AATAGCGA	0.214
AGGTACAT	-0.172
GCGCGCTA	0.326
CCGCGCTA	0.263
ATATACTC	-0.0465
CAAATGGA	0.0716
AGGTACCC	-0.138
CAATCGGA	0.259
GTTAGTTA	0.155

Sequence	PBM E-score
CGAGCTTC	0.258
ATTGCGCA	0.103
AATATCGT	0.272
CGGGGGCC	-0.42
CAACGCGA	0.157
CATACACC	0.00325
CCCTATAG	-0.143
AAATTTGG	0.075
CATACTGA	0.103
CGCACTTC	-0.184
CCGTATTC	-0.0178
CCCAGACA	-0.108
CTGACAAC	0.0707
CGATCGAC	0.272
GACTAGTA	-0.117
GTTAATAA	0.249
CTAGAGAC	-0.243
TAATATCA	0.167
AACGGGGT	-0.13
ACCGCCGA	-0.0944
GATTTCGC	0.28
CCATAGTC	-0.0534
AAGTTGGT	0.252
GAATAACA	0.252
AAACTTAC	0.0226

Sequence	PBM E-score
CAAATTAA	0.207
AACTAATA	0.351
ATTTTGTC	0.121
CTGGCTAC	-0.259
ATAAATTC	0.091
GAACTCGA	0.0968
CAAGCGCC	-0.119
ATGTGGCC	-0.0491
TACGGATA	0.116
AGGACGCG	-0.00704
CCTGCCTA	-0.0584
CTACATAA	-0.0789
AGTAATAG	0.16
TATATAAA	0.23
ATTGTCAC	0.0726
GCGTCGAC	0.252
ATAAGCAA	0.296
CTTATCAA	0.256
ACACTATC	0.115
GATCAAAA	0.144
CAAGAACA	0.0216
ATAATTCG	0.168
AGCGCGCA	0.355
CGTTGCTA	0.103
TCGCGCAA	0.27

Sequence	PBM E-score
GTAGGAGA	-0.124
ATTGTCCA	0.132
CCTTACGA	0.00401
ACTGCGCG	0.0621
CTATACTA	0.0535
AGTATATG	0.0763
ATGCCTTC	-0.162
GAACTTAA	0.116
ACGCTGTC	-0.187
ATTTAATC	0.285
AGTCGGAA	0.0204
GATTTTTA	-0.0272
CACCTAAA	0.0285
GTCCGTTA	0.199
CATATTTA	0.232
GACTAAGA	0.0179
ATACGTAA	0.2
ACCAAAAC	-0.0311
CAGCGGCA	-0.0412
TGTAGTAA	0.145
CGAGGCGA	0.0962
ACAAATGC	0.255
GGATGCAC	-0.0779
CAGGTCTC	-0.164
CTTATAAG	-0.047

Sequence	PBM E-score
TCGAAACA	0.251
CCCGCGTC	0.0369
GCTTACAC	0.23
CACTAATC	0.262
ATTACATG	0.301
GGAAATCA	0.0778
TCGTTAGA	0.0445
CCGTTGGA	-0.182
AGATGGAG	-0.0255
CCCTTGAC	-0.197
TCCGGAAA	0.252
CAATTACA	0.241
AGGGATCG	-0.207
CAGCAATA	0.188
AGTGGCGG	-0.014
GCGCGTAA	0.293
ACAATTAC	0.119
CAGCAACA	0.186
ACTAGATA	0.0286
TCCTCACA	-0.115
ATTTGGAG	-0.204
CTCGTAAG	0.264
AACCTGCG	-0.142
CCCGCTCC	-0.37
AACTTGGG	-0.0849

Sequence	PBM E-score
GCCTATAC	-0.214
CACGCACG	-0.131
GAAATTCA	0.169
AATACTCC	-0.123
AATTTAAG	0.0522
GAATCAAC	0.264
AGCTGAAT	-0.00032
ACTGATTG	0.0651
CGATCCGC	0.163
CCCTGTGA	-0.161
ATCCGGGG	-0.0124
CGATCGAA	0.106
GCTAATCA	0.215
GCCAGGGA	-0.103
CAAGACAG	-0.0259
ATCGATTG	0.299
CACACTCG	0.0692
GCTGATTA	0.378
CGAGCTTA	0.214

— the supplement of paper PMC3334620
